Screening data (PubChem)
In the library only some 7.5% were active in any assay of this set; here they are far more common.
FLuc counter: firefly luciferase modulation, counter-screen for miR-21 project. P08659. purified FLuc, Km substrates, luminescence inhibition. Potency, µM (doses to about 57.5 µM), for inactives: top-dose activity change, negative = inhibition, actives largely listed as inhibitors. 360,000 compounds, 6.9% hits;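 note: plate controls were vehicle for no effect and reference inhibitor for full effect; nearly all actives have a fitted effect of over 55% in size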
Target sequence (P08659 whole entry, looked up): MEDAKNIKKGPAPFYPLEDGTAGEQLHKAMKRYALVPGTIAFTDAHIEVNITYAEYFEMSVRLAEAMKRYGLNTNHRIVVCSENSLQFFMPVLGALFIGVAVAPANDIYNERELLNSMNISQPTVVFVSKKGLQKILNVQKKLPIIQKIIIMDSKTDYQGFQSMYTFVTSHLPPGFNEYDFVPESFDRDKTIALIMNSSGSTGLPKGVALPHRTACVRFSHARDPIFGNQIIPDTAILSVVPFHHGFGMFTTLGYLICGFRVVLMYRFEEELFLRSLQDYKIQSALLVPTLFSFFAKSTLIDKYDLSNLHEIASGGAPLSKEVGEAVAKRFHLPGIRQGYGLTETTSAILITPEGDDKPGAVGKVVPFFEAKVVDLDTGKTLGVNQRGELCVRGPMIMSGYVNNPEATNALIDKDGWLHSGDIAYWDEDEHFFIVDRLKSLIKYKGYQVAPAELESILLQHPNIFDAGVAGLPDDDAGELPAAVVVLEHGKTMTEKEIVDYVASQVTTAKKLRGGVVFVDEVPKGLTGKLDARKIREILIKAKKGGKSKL
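Biochemical qHTS of compounds, final roughly 60 µM downward over six points, against 10 nM purified firefly luciferase using Km concentrations of substrates (10 uM D-luciferin, 10 uM ATP) in Tris acetate pH 7.5 buffer; luminescence output.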
KinaseGlo FLuc: blocks Kinase-Glo luciferase, a counter-screen artifact | Kinase-Glo luciferase, ATP luminescence, 8 min | 200,000 compounds, 0.28% hits | Potency, µM (doses to about 38.3 µM), inactives show at the highest dose activity change, negative = inhibition, most hits filed as inhibitors | Q27757; note: % is set by controls: 0 for no effect and ±100 for the full control effect; nearly all actives have a fitted effect of over 60% in size
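Light output from Kinase-Glo luciferase with luciferin and 10 uM ATP in 50 mM imidazole pH 7.2, KCl, MgCl2, Tween 20, BSA; compound pin-delivered, 8-min ambient incubation, then luminescence read.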
SMN2 splice up: increases expression of the SMN2 splice variant. HEK293 SMN2-luciferase splicing reporter, luminescence, 30-36 h. Potency, µM (titrated, usually from 46.1 µM), without a hit: at the top dose activity change, positive = activation, most hits filed as activators. 210,000 compounds, 2.8% hits. AID 1458; note: % of control where 0% means no effect; nearly all actives have a fitted effect of over 55% in size
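HEK293 cells carry an SMN2 minigene-luciferase reporter in which exon 7 inclusion puts luciferase in frame. Cells were seeded at 2000 cells/well, attached for 10-12 hours, then exposed to compounds for 30-36 hours at 37C before ONE-Glo luminescence.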
Rab9 prom act: Rab9 promoter activation; Huh7 Rab9 promoter-luciferase reporter, luminescence, 24 h; Potency, µM (highest dose often 9.22 µM), for inactives: top-dose activation, negative = inhibition, usual class: activators; 320,000 compounds, 2.8% hits; note: % of control where 0% means no effect; nearly all actives have a fitted effect of over 60% in size
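Rab9 promoter-driven luciferase in stably transfected Huh7 cells; 1500 cells/well rested 2 h, exposed to compound in DMSO for 24 h at 37 °C, 5% CO2. Luminescence read 10 min after adding luciferase reagent at ambient temperature.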
ELG1 genotox: genotoxicity induction in ELG1-luciferase HEK293T cells. Potency, µM (doses to about 46 µM), without a hit: at the top dose activity change, positive = activation, actives largely listed as activators. 330,000 compounds, 1.3% hits. HEK293T ELG1-luciferase reporter, luminescence, 16 h; note: % of control where 0% means no effect; nearly all actives have a fitted effect of over 60% in size
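Cells (2,000/well) expressing the ELG1-luciferase fusion are dosed by pin tool and kept 16 hr at 37 °C, 5% CO2. Signal comes from ONE-Glo luciferase reagent after 30 min at room temperature.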
NPC1 promoter act: NPC1 promoter activation. Huh7 NPC1 promoter luciferase reporter, 24 h. Potency, µM (series often up to 9.22 µM), for the others: top-dose activation, hits mostly activators. 320,000 compounds, 2.4% hits; note: % of control where 0% means no effect; nearly all actives have a fitted effect of over 60% in size
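Huh7 reporter cells (NPC1 promoter driving luciferase) are dosed with compound for 24 h at 37 °C, 5% CO2; luciferase detection reagent is then added and luminescence measured after 10 min at ambient temperature.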
Active calls of the source: *; ? = inconclusive; . = no result shown. Calls come from the whole dose curve; as a rule, active = well fitted curve in the direction sought with a large enough effect; inconclusive = small, poorly fitted or top-dose-only effect, or another doubt; inactive = no such curve, though single readings can be large; an effect the other way counts as inactive or inconclusive. Potency is the fitted concentration of half-maximal effect.

SMILES	FLuc counter	KinaseGlo FLuc	SMN2 splice up	Rab9 prom act	ELG1 genotox	NPC1 promoter act
CC(C)CN(CC(C)C)C(=O)C1CCCN(S(=O)(=O)c2ccc3c(c2)oc(=O)n3C)C1 (stereo not drawn)	2%	.	-13%	.	.	.
COc1cccc(NC(=O)NCc2ccccc2F)c1	17µM*	-3%	28%	?	?	22%
Cc1cccc(-c2nc3c(C#N)c[nH]n3c2NC2CCCCC2)c1	0%	.	.	.	.	.
COc1ccc(-c2nsc(NC(=O)c3ccccc3Br)n2)cc1	17µM*	.	13%	.	.	.
Cc1ccc(C)c(N2CCN(C(=O)c3cn(CC(C)C)c(=O)c4c3c3ccccc3n4C)CC2)c1	-8%	.	-4%	.	.	.
N#Cc1c(-n2cccc2/C=N/O)sc2c1CCCC2	6%	-2%	-22%	-9%	-2%	0%
Cc1ccc(C(=O)N/N=C\c2ccccn2)cn1	19µM*	.	.	-1%	0%	9%
O=c1[nH]c(/C=C/c2ccccc2[N+](=O)[O-])nc2ccccc12	4%	-1%	15%	?	8%	?
Cc1ccc(Cn2nc(C)cc2C(=O)Nc2ccc(Cl)cc2)cc1	?	.	.	9%	3%	15%
O=C(NCc1ccc(F)cc1)C(=O)NCC(c1ccco1)S(=O)(=O)c1cccs1 (stereo not drawn)	5%	.	.	.	.	.
Cc1ccc2ncc3c(-c4ccc(F)cc4)nn(-c4cccc(F)c4)c3c2c1	-5%	.	.	.	.	.
Cc1c2cnn(-c3ccccc3)c(=O)c2c(C)n1CC(=O)NCc1ccccc1Br	3%	.	8%	.	.	.
Cc1ccnc(NC(=O)CCC2CCCCC2)c1	11µM*	-2%	?	?	8.2µM*	?
O=C(Nc1cccc(C(=O)O)c1)/C(=C\C=C\c1ccccc1)NC(=O)c1ccccc1	13µM*	-3%	1%	-4%	-2%	-1%
CCc1cc2c(=O)n(-c3ccccc3)cnc2s1	-10%	8%	7%	6%	7%	-3%
COc1ccc(N2CCN(C(=O)C3Cc4ccccc4N3C(C)=O)CC2)cc1 (stereo not drawn)	-5%	.	.	.	.	.
Cn1nccc1C(=O)N/N=C/c1ccccc1[N+](=O)[O-]	13µM*	.	.	2.8µM*	?	2.5µM*
COC(=O)C(CCSC)NC(=O)Cn1ncc2c([nH]c3ccccc32)c1=O (stereo not drawn)	1%	.	.	.	.	.
Cc1ccc(COc2ccc(-c3nnco3)cc2)cc1	9.5µM*	.	.	3.5µM*	?	2.2µM*
COc1ccc(C(=O)Nc2ccccc2C(=O)NC(Cc2ccc(O)cc2)C(=O)NNC(=O)c2ccccc2Cl)cc1 (stereo not drawn)	13µM*	1%	-11%	-4%	-1%	2%
Cn1c(CCNC(=O)c2ccco2)nc2cc(NC(=O)c3ccccc3)ccc21	17µM*	.	.	?	15%	?
COc1ccc(C2CC(c3cccs3)=NN2S(C)(=O)=O)cc1 (stereo not drawn)	?	.	.	?	14%	?
Cc1ccccc1NC(=O)c1nnn(-c2ccc3c(c2)OCCO3)c1N	6µM*	.	.	0.89µM*	5%	1.3µM*
Cn1c(SCc2ccccn2)nnc1-c1cnccn1	-11%	-3%	-2%	?	10%	13%
O=C(O)CCC(=O)Nc1ccc(-c2nc3ccc(C(=O)c4ccccc4)cc3[nH]2)cc1	11µM*	.	.	3%	9%	0%
SMILES	FLuc counter	KinaseGlo FLuc	SMN2 splice up	Rab9 prom act	ELG1 genotox	NPC1 promoter act
N#C/C(=C\c1ccc(O)cc1)c1nc2ccccc2o1	11µM*	.	.	?	?	?
Cc1ccc(N=Nc2c(N)n(-c3ccccc3)[nH]c2=O)cc1	4.8µM*	-11%	?	?	?	?
CCn1c(SCC(=O)c2ccc3c(c2)OCCO3)nnc1-c1ccco1	8.5µM*	4%	21%	0%	-1%	2%
COc1ccc(/C=C/c2nc3cc(-c4ccccc4)ccc3o2)cc1O	9.5µM*	1%	-91%	5%	-1%	1%
COc1ccc(-c2csc(NC(=O)CCN3C(=O)C4CC=CCC4C3=O)n2)cc1OC (stereo not drawn)	17µM*	.	.	1%	-2%	2%
O=C(O)CCc1ccc(-c2ccc(Cl)cc2)o1	15µM*	-4%	-3%	2%	?	8%
CN(C)C(=O)COc1ccc2cc(-c3ccccc3)c(=O)oc2c1	?	-3%	18µM*	2µM*	?	4µM*
N#CC(C#N)=c1ccc2c(c1)NC1(CCCCC1)N=2	?	13µM*	-85%	29%	-3%	25%
COc1cccc(-c2nc(SCC(=O)Nc3ccc4c(c3)OCCO4)c(-c3ccccc3)[nH]2)c1	5.4µM*	.	-20%	.	.	.
COC(=O)c1scc(-c2ccc(C)cc2)c1S(=O)(=O)N1CCN(c2ccccc2)CC1	-10%	.	.	.	.	.
CC(C)NC(=O)C1CCN(C(=O)N2CCOc3ccc(Cl)cc32)CC1	-7%	.	.	.	.	.
CC(SCc1cc(=O)n2c([nH]c3ccccc32)c1C#N)C(=O)O (stereo not drawn)	?	10%	-16%	-7%	-4%	5%
CC(=O)c1cccc(NC(=O)CSc2ccc(-c3ccco3)nn2)c1	24µM*	.	.	15%	-13%	12%
Cc1c(C(=O)N2CCN(C(=O)c3ccccc3)CC2)oc2ccc(F)cc12	5%	.	.	2%	-1%	-6%
COC(=O)c1cc(N=Nc2c(C)[nH]c3ccccc23)cc(C(=O)OC)c1	-1%	.	.	-9%	2%	0%
CS(=O)(=O)c1ccccc1-c1nc(-c2cccc(Cl)c2)no1	?	5%	-13%	?	7%	0%
O=C(N/N=C/c1c(-c2ccccc2)[nH]c2ccccc12)c1cccnc1	3µM*	4%	?	15%	-2%	1%
O=C(CCS(=O)(=O)c1nc(-c2ccc3c(c2)OCO3)cc(C(F)(F)F)n1)Nc1ccc(Br)cc1	4%	.	-69%	.	.	.
O=C(N/N=C/c1cccc2ccccc12)c1cccnc1	15µM*	.	.	1%	6%	2%
O=C(c1nn2c(C(F)(F)F)cc(-c3ccccc3)nc2c1Cl)N1CCN2CCCC2C1 (stereo not drawn)	3%	.	.	-3%	-6%	0%
O=C(c1ccco1)N1CCN(c2ccc(F)cc2)CC1	-3%	-4%	23%	26%	8%	1%
CCOc1ccc(OCC)c(NC(=O)c2cc3ccccn3n2)c1	-15%	.	.	.	.	.
COc1ccc(N/C=C/C(=O)c2ccc(Cl)cc2)cc1	0.6µM*	-6%	4.5µM*	0.71µM*	3.7µM*	0.79µM*
Cc1ccccc1Cc1c(C)nc2nc(SCC(=O)N(C)c3ccccc3)nn2c1C	1%	.	.	.	.	.
COc1cccc([C@@H]2Oc3ccc(OC)cc3C[C@H]2OC(=O)N[C@H](C)C2CCCCC2)c1	.	0%	3%	.	.	.
CC1=[N+](CC(=O)c2ccccc2)CCn2cccc21	0%	-2%	.	3.5µM*	?	?
Oc1ccccc1N1CCN(c2ccc3ccccc3n2)CC1	5.4µM*	.	.	0.4µM*	?	1.3µM*
